Hits are enriched below; roughly 10% of the tested compounds scored in any of these assays.
CCT chaperon mod – changes cytosolic chaperonin activity; purified chaperonin ATPase assay, HTRF ADP detection, 30 min; activity change, % (no concentration beside the values), hits read low; hit rate 0.3% among 360,000; in the data active = activity change below about -30%
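ATPase activity: ADP formed was measured by HTRF Transcreener (665/615 nm ratio) after 30 min at 37 deg C with 10 uM ATP. Compounds screened at one 76 uM concentration against 40 or 20 nM TRiC in Tris pH 7.4/KCl/MgCl2/DTT buffer.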
PLK1 PBD block – blocks phosphopeptide binding to human PLK1 polo-box domain. Plk1 PBD binding of FITC phosphopeptide, fluorescence polarization. Potency, µM, for inactives: max response, negative = inhibition, hits mostly inhibitors. hit rate 2.8% among 360,000; note: potency is the fitted concentration of half-maximal effect; series mostly up to about 57 µM; nearly all actives have a fitted effect of over 65% in size
Target sequence (P53350 whole entry, looked up, the tested form may be a part): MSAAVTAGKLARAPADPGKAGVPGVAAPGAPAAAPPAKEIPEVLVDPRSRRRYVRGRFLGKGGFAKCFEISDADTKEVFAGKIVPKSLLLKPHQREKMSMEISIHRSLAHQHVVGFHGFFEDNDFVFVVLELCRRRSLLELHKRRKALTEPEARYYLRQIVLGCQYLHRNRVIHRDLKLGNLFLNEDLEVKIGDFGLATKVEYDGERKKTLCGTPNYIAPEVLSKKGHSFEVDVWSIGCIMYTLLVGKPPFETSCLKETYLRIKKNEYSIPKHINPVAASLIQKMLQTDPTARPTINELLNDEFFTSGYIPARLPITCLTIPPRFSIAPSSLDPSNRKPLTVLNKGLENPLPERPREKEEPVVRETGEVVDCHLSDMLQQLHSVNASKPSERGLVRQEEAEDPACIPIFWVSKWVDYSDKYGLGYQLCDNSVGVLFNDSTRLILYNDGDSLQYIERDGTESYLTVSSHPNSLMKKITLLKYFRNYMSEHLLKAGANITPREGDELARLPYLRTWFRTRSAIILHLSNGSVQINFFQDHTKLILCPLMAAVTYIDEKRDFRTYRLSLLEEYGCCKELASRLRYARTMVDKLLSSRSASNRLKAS
VDR inh – inhibitors of human vitamin D receptor; Potency, µM, for inactives: max response, negative = inhibition, actives largely listed as inhibitors; VDR-SRC2-3 peptide fluorescence polarization, 2 h; P11473; hit rate 0.93% among 400,000; note: potency is the fitted concentration of half-maximal effect
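VDR–SRC2-3 interaction, FP format. Cmpds 23 nl via pintool, brief spin, 2 h ambient incubation.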
Sfp inh – blocks B. subtilis Sfp PPTase activity; Q9F4F7; Biochemical Sfp PPTase activity, qHTS; Potency, µM, without a hit: largest response in the series, negative = inhibition, most hits filed as inhibitors; hit rate 3.5% among 310,000; AID 1490;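 note: the enzyme is Sfp with the accession as filed and its product quenches rhodamine fluorescence; potency is the fitted concentration of half-maximal effect; 0% = enzyme reaction without inhibitor and -100% = no enzyme wells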
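Fluorescence-quenching assay with 15 nM Sfp, 5 uM rhodamine-CoA and 12.5 uM BHQ-2-labelled ybbR peptide in pH 7.6 Hepes/MgCl2 buffer. Enzyme was pre-incubated with compound for 15 min at room temperature. Rate was taken from the 30-min fluorescence change (525/598 nm).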
Mm-Cpn inhibitor – M. maripaludis TRiC chaperonin inhibition | purified Mm-Cpn ATPase, ADP Transcreener TR-FRET | Potency, µM (series often up to 76.9 µM), for inactives: top-dose activity, negative = inhibition, most hits filed as inhibitors | hit rate 0.031% among 330,000 | AID 504842; note: potency is the fitted concentration of half-maximal effect; nearly all actives have a fitted effect of over 80% in size
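Purified archaeal Mm-CPN (25nM final) preincubated 10 min at 37degC with compound, then 10uM ATP for 30 min at 37degC; ADP measured by HTRF Transcreener TR-FRET; buffer 30 mM TRIS pH 7.4, 100mM KCl, 5mM MgCl2, 1mM DTT.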
G9a block – inhibitors of human histone lysine methyltransferase G9a; hit rate 8.8% among 350,000; Potency, µM (top dose mostly 102 µM), for inactives: at the highest dose activity, negative = inhibition, most hits filed as inhibitors; Q96KQ7; G9a H3K9 monomethylation, AlphaScreen, 2 h; note: potency is the fitted concentration of half-maximal effect; nearly all actives have a fitted effect of over 75% in size
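Enzyme 20 nM + cpd, 15 min RT; add b-H3K9 pep 500 nM / SAM 20 uM; 2 h RT; anti-H3K9me1 Ab 0.5 ug/mL + SA donor / anti-rabbit acceptor beads 20 ug/mL each, 10 min; AlphaScreen read.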
Active calls of the source: *; [ ] = dose if it differs, or a comment. Unless noted, calls come from the whole dose curve; as a rule, active = well fitted curve in the direction sought with a large enough effect; inconclusive = small, poorly fitted or top-dose-only effect, or another doubt; inactive = no such curve, though single readings can be large; an effect the other way counts as inactive or inconclusive. Unless noted, % is set by controls: 0 for no effect and ±100 for the full control effect.

Results for O=C1NC(=O)N(c2ccccc2F)C(=O)/C1=C/c1ccc(Oc2ccc([N+](=O)[O-])cn2)cc1 ?
CCT chaperon mod: 1; PLK1 PBD block: 6µM*; VDR inh: 79µM*; Sfp inh: 50µM*; Mm-Cpn inhibitor: 1%; G9a block: 20µM*

What do the screens show for `CCCCC/C=C\C=C\[C@H](CCCCCCCC(=O)O)OO`?
VDR inh: -1%; Sfp inh: 20%; G9a block: 7%[59 µM]

Results for c1ccc(N2CCC3(CCNCC3)CC2)cc1 ?
VDR inh: inconclusive; Sfp inh: inconclusive; G9a block: -3%[12.7 µM]

What do the screens show for `CSCC[C@H](NC(=O)[C@@H](NC(=O)CNC(=O)[C@H](CC(=O)O)NC(=O)[C@H](CCSC)NC(=O)[C@@H](N)Cc1ccc(O)cc1)[C@@H](C)O)C(=O)N[C@@H](CO)C(=O)N[C@@H](CCC(N)=O)C(=O)N[C@H](C(=O)O)C(C)C`?
VDR inh: 5%; Sfp inh: 2%

What do the screens show for `NC(C(=O)O)c1cc(=O)[nH]o1` (configuration not stated)?
CCT chaperon mod: 1; PLK1 PBD block: -2%; VDR inh: -4%; Sfp inh: 79µM*; Mm-Cpn inhibitor: 0%; G9a block: 0%[59 µM]

What do the screens show for `NC1CCCC[C@@H]1N` (some centres not stated)?
VDR inh: 0%; Sfp inh: -10%

What do the screens show for `O=P(/C(=N/O)N1CCCCC1)(N1CCOCC1)N1CCOCC1`?
CCT chaperon mod: -3; PLK1 PBD block: -3%; VDR inh: 1%; Sfp inh: 10%; Mm-Cpn inhibitor: 0%; G9a block: 56µM*

How did O=C(N/N=C\C1C(=O)NC(=S)N(c2ccccc2)C1=O)c1ccc(O)cc1 (configuration not stated) do in these assays?
CCT chaperon mod: -2; PLK1 PBD block: -24%; VDR inh: 5%; Sfp inh: -7%; Mm-Cpn inhibitor: -1%; G9a block: 8.9µM*

What do the screens show for `CCCCCl`?
VDR inh: -2%; Sfp inh: 10%; G9a block: 29%[59 µM]

Results for CN(C)c1ccccc1 ?
CCT chaperon mod: 2; PLK1 PBD block: -4%

What do the screens show for `COc1ccc(CN2C(=O)NC(=O)/C(=C/c3ccc([N+](=O)[O-])o3)C2=O)cc1`?
Sfp inh: 50µM*; Mm-Cpn inhibitor: -3%; G9a block: 7.1µM*

What do the screens show for `[O-]C1=N/[N+](=C/c2ccc(Cl)cc2)CC1`?
CCT chaperon mod: 0; PLK1 PBD block: -8%; VDR inh: -6%; Sfp inh: 4%; Mm-Cpn inhibitor: 1%; G9a block: 8.9µM*

How did Cc1ccc(/C=C2/C(=O)NC(=O)N(CCc3ccc(F)cc3)C2=O)s1 do in these assays?
CCT chaperon mod: 1; PLK1 PBD block: 0.95µM*; VDR inh: inconclusive; Sfp inh: 7%; Mm-Cpn inhibitor: -1%; G9a block: -22%[59 µM]

How did c1ccc(N=Nc2ccccc2)cc1 do in these assays?
VDR inh: 4%; Sfp inh: 9%; G9a block: -44%[2.33 µM]

Results for CCC(C)N1C(=O)/C(=C\c2ccc(N3CCCCCC3)cc2)C(=O)NC1=S (configuration not stated) ?
CCT chaperon mod: -4; PLK1 PBD block: inconclusive; VDR inh: -8%; Sfp inh: inconclusive; Mm-Cpn inhibitor: 0%; G9a block: 3.5µM*

How did O=C1NC(=O)N(Cc2ccc(F)cc2)C(=O)/C1=C\c1ccoc1 do in these assays?
CCT chaperon mod: -2; PLK1 PBD block: 2.7µM*; VDR inh: -1%; Sfp inh: -28%; Mm-Cpn inhibitor: -7%; G9a block: 40µM*

What do the screens show for `CN1CSC(=S)N(C)C1`?
CCT chaperon mod: -4; PLK1 PBD block: inconclusive; VDR inh: -20%; Sfp inh: 45µM*; G9a block: inconclusive

How did CC1(c2ccc(Cl)cc2Cl)OCC(Cn2cncn2)O1 (configuration not stated) do in these assays?
CCT chaperon mod: -3; PLK1 PBD block: -12%; VDR inh: -3%; Sfp inh: 8%; Mm-Cpn inhibitor: 3%; G9a block: inconclusive

How did CN1C(=O)C(=Cc2ccc(Sc3ccccc3)o2)C(=O)N(C)C1=S do in these assays?
CCT chaperon mod: -2; PLK1 PBD block: 2.7µM*; VDR inh: -15%

What do the screens show for `O=C(/C=C/c1ccc(Br)cc1)NC(=S)N1C[C@H]2C[C@H](C1)c1cccc(=O)n1C2`?
CCT chaperon mod: 2; PLK1 PBD block: -19%; VDR inh: 4%; Sfp inh: -3%; Mm-Cpn inhibitor: -4%; G9a block: 50µM*

What do the screens show for `CC1=C2C(=CO[C@H](C)[C@H]2C)C(=O)C(C(=O)O)=C1O`?
VDR inh: inconclusive; Sfp inh: -10%

What do the screens show for `CCOC(=O)[C@]12Cc3cc4c(cc3[C@H]1N(Cc1ccccc1)C(=O)c1ccccc12)OCO4`?
CCT chaperon mod: -5; PLK1 PBD block: -18%; VDR inh: -22%

How did CCCOc1ccc(N2CC(C(=O)Nc3ccccc3F)CC2=O)cc1 (configuration not stated) do in these assays?
CCT chaperon mod: 1; PLK1 PBD block: -6%; VDR inh: -2%; Sfp inh: -13%; Mm-Cpn inhibitor: 0%; G9a block: inconclusive

What do the screens show for `FC(F)(F)c1cccc(CN2CCCCCC2)c1`?
CCT chaperon mod: -1; PLK1 PBD block: -4%; VDR inh: 5%; Sfp inh: -13%; Mm-Cpn inhibitor: 3%; G9a block: 2.8µM*

How did Fc1cccc(CCNCc2ccccn2)c1 do in these assays?
CCT chaperon mod: 0; PLK1 PBD block: -6%; VDR inh: -2%; Sfp inh: 56µM*; Mm-Cpn inhibitor: -1%; G9a block: 1.6µM*

What do the screens show for `Cc1ccc(/C=C2\C(=O)NC(=O)N(CCc3ccc(F)cc3)C2=O)s1`?
CCT chaperon mod: 5; PLK1 PBD block: 0.27µM*; VDR inh: inconclusive; Sfp inh: -11%; Mm-Cpn inhibitor: -1%; G9a block: inconclusive

What do the screens show for `O=C(O)[C@@H]1CCN1`?
VDR inh: -10%; G9a block: -2%[59 µM]

What do the screens show for `CCOC(=O)C1CCN(Cc2c(F)cccc2Cl)CC1`?
CCT chaperon mod: -2; PLK1 PBD block: -8%; VDR inh: -8%; Sfp inh: inconclusive; Mm-Cpn inhibitor: -1%; G9a block: 4µM*

Results for CN(C)C1C(=O)C(C(N)=O)=C(O)[C@@]2(O)C(=O)C3=C(O)c4c(O)ccc(Cl)c4[C@](C)(O)C3CC12 (some centres not stated) ?
VDR inh: inconclusive; Sfp inh: -60%; G9a block: inconclusive

Source: PubChem
